Records with an inconclusive call do not appear. Calls of active or inactive are those of the source. How the source made its calls, unless noted: active means hit-call score of the fitted dose curve at least 0.9, where 1 is the maximum; inactive means score below 0.9.
How the values were obtained:
SERPINA7 (gene 6906) = test: CCTE_GLTED_hTBG: CCTE's human Thyroxine-binding Globulin (TBG) Inhibition Assay, Great Lakes Toxicology and Ecology Division (GLTED) Lab (AID 2284343; active means hit-call score of the fitted dose curve at least 0.9, where 1 is the maximum;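 further: active chemicals lower fluorescence versus DMSO baseline by displacing probe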)
In short: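 Fluorescence (ex 380/em 475) reports ANSA displaced from human TBG after a 2 h incubation with test chemical, without cells. Loss of signal indicates displacement, with DMSO serving as baseline.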

[1] = tested on: SRY-box transcription factor 2 (SOX2) Protein Expression, Deisenroth Lab, SOX2 (gene 6657); test: CCTE_Deisenroth_DEVTOX-GLR_legacy_Sox2: (Legacy) CCTE's DevTox GLR-Endo Assay Evaluation of SRY-box transcription factor 2 (SOX2) Protein Expression, Deisenroth Lab (AID 2284346)
In short: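 Percent Sox2-positive cells was scored by high-content imaging of 5 fields per well. Positivity cutoff was 5x BMAD over the directed endoderm control, and the DMSO median was subtracted. Cells were RUES2-GLR, dosed twice at 24-h intervals over 48 h of differentiation (1 nM-200 uM).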

[2] = tested on: SRY-box transcription factor 17 (SOX17) Protein Expression, Deisenroth Lab, SOX17 (gene 64321); test: CCTE_Deisenroth_DEVTOX-GLR_Endo_SOX17: CCTE's DevTox GLR-Endo Assay Evaluation of SRY-box transcription factor 17 (SOX17) Protein Expression, Deisenroth Lab (AID 2284413)
Protocol: CCTE_Deisenroth_DEVTOX-GLR_Endo assay is a cell-based, multiplex-readout assay that uses RUES2-GLR, a human pluripotent cell line, with measurements taken at 48 hours after chemical dosing in a 384-well microplateCCTE_Deisenroth_DEVTOX-GLR_Endo_SOX17 is 1 of 4 assay components calculated from the CCTE_Deisenroth_DEVTOX-GLR_Endo assay and it measures the percentage of cells in an endoderm state. Using a type of inducible fluorescent protein reporter, gain-of-signal activity can be used to understand changes in gene expression with fluorescent microscopy. The percentage of SOX17+ cells are determined by calculating the number of SOX17+ cells divided by the cell count. To generalize the intended target to other relatable targets, this assay component is annotated to the transcription factor intended target family, where the subfamily is SRY-related HMG-box.Data from the assay component CCTE_Deisenroth_DEVTOX-GLR_Endo_SOX17 was analyzed as 1 assay endpoint. The endpoint is the percent change in SOX17+ cell population relative to the 0.2% DMSO control in the CCTE_Deisenroth_DEVTOX-GLR_Endo assay. This assay endpoint can be referred to as a primary readout since this assay has produced multiple assay endpoints where this one serves as a measure of endoderm differentiation.
(§1) All assay protocols are aligned to the DevTox GLR-Endo assay workflow. Cells are seeded into 384-well microplates for 24 hours prior to initiating differentiation in defined media for a total duration of 48 hours. A total of two chemical exposures are administered in 24-hour intervals during the 48-hour differentiation period. At the assay termination point, cells are fixed and stained with a fluorescent dye demarcating the nucleus. High-content imaging is used to acquire brightfield and fluorescent channel images across 5 fields per well. Cell identification and mean biomarker fluorescence intensities are calculated with image analysis software to determine the total cell counts for viability assessment and the biomarker expression frequency for each lineage-dependent assay. A typical experimental design tests a 10-point concentration series (1 nM - 200 uM) for 28 compounds in single technical replicate. Assay plate controls include non-differentiated pluripotent cells (baseline control), lineage-specific differentiated cells (differentiation control), and DMSO solvent exposed differentiated cells (solvent control). Experiments typically comprise a minimum of four experimental replicates (n=4).

[3] = tested on: Brachyury (BRA) Protein Expression, TBXT (gene 6862); test: CCTE_Deisenroth_DEVTOX-GLR_Endo_BRA: CCTE's DevTox GLR-Endo Assay Evaluation of Brachyury (BRA) Protein Expression, Deisenroth Lab (AID 2284417)
In short: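 RUES2-GLR pluripotent cells differentiated 48 h with two chemical exposures 24 h apart, 10-point range 1 nM - 200 uM. Percentage of BRA+ cells per total count by high-content imaging, minus 0.2% DMSO control.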

[4] = CCTE_Deisenroth_DEVTOX-GLR_Endo_CellCount: Viability Assessment in CCTE's DevTox GLR-Endo Assay, Deisenroth Lab (AID 2284420)
In short: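 Viability in differentiating RUES2-GLR cultures is scored by fluorescent nuclear counts after 48 h and two 24-hourly chemical treatments, as percent change from the 0.2% DMSO control.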

[5] = tested on: SRY-box transcription factor 17 (SOX17) Protein Expression, Deisenroth Lab, SOX17 (gene 64321); test: CCTE_Deisenroth_DEVTOX-GLR_Pluri_SOX17: CCTE's DevTox GLR-Pluri Assay Evaluation of SRY-box transcription factor 17 (SOX17) Protein Expression, Deisenroth Lab (AID 2284427; active means hit-call score of the fitted dose curve at least 0.9, where 1 is the maximum)
In short: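 Seed cells 24 h; differentiate 48 h, dosing at 0 and 24 h (1 nM - 200 uM); fix, stain nuclei, image 5 fields per well; count SOX17+ cells over total cells and subtract 0.2% DMSO control.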

[6] = tested on: SRY-box transcription factor 2 (SOX2) Protein Expression, Deisenroth Lab, SOX2 (gene 6657); test: CCTE_Deisenroth_DEVTOX-GLR_Pluri_SOX2: CCTE's DevTox GLR-Pluri Assay Evaluation of SRY-box transcription factor 2 (SOX2) Protein Expression, Deisenroth Lab (AID 2284428)
In short: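 SOX2 expression frequency is scored in a human pluripotent reporter line, RUES2-GLR, exposed to chemicals twice over 48 h. Imaging-based SOX2+ cell percentage is normalized as change versus 0.2% DMSO.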

[7] = tested on: Brachyury (BRA) Protein Expression, Deisenroth Lab, TBXT (gene 6862); test: CCTE_Deisenroth_DEVTOX-GLR_Pluri_BRA: CCTE's DevTox GLR-Pluri Assay Evaluation of Brachyury (BRA) Protein Expression, Deisenroth Lab (AID 2284429; active means hit-call score of the fitted dose curve at least 0.9, where 1 is the maximum)
In short: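 Percent BRA+ cells (BRA+ count over total cells) by high-content imaging of fixed RUES2-GLR cultures, corrected by 0.2% DMSO control. Cells received two doses over 48-hour differentiation, 1 nM–200 uM, n=4 experiments.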

[8] = CCTE_Deisenroth_DEVTOX-GLR_Pluri_CellCount: Viability Assessment in CCTE's DevTox GLR-Pluri Assay Evaluation of Total Cell Counts, Deisenroth Lab (AID 2284430)
Protocol: CCTE_Deisenroth_DEVTOX-GLR_Pluri assay is a cell-based, multiplex-readout assay that uses RUES2-GLR, a human pluripotent cell line, with measurements taken at 48 hours after chemical dosing in a 384-well microplateCCTE_Deisenroth_DEVTOX-GLR_Pluri_CellCount is 1 of 4 assay components calculated from the CCTE_Deisenroth_DEVTOX-GLR_Pluri assay and it measures cell count. Using fluorescent nuclei staining, gain-of-signal activity can be used to understand changes in cell viability with fluorescent microscopy. It is designed to make measurements of nuclei counts as a surrogate for cell number, as detected with optical fluorescence microscopy by Perkin Elmer Harmony nuclei detection algorithm. To generalize the intended target to other relatable targets, this assay component is annotated to the cell cycle intended target family, where the subfamily is cytotoxicity.Data from the assay component CCTE_Deisenroth_DEVTOX-GLR_Pluri_CellCount was analyzed as 1 assay endpoint. The endpoint the percent change in the cell count relative to the 0.2% DMSO control in the CCTE_Deisenroth_DEVTOX-GLR_Pluri assay. Furthermore, this assay endpoint can be referred to as a primary readout, because this assay has produced multiple assay endpoints where this one serves as a measure of cytotoxicity.
as §1

Q: For `S=c1[nH]c2ccccc2s1`, which AC50 (SERPINA7 (gene 6906)) is on record?
A: The AC50 was 36.4 µM (active).

Q: Which AC50 (SERPINA7 (gene 6906)) does the source give for `CCCCCCCCCCCCCCOS(=O)(=O)O` here?
A: Its AC50 is 27.7 µM (active).

Q: Which AC50 (SERPINA7 (gene 6906)) does the source give for `CC(=O)CC(c1ccccc1)c1c(O)c2ccccc2oc1=O` (stereo unspecified) here?
A: The AC50 was 37.9 µM (active).

Q: And the outcome [1]?
A: The outcome was “inactive”.

Q: And the AC50 [2]?
A: The AC50 was 100 µM (active).

Q: And the AC50 [3]?
A: The AC50 was 1.45e-06 µM (active).

Q: And the outcome [4]?
A: The outcome was “inactive”.

Q: And the outcome [5]?
A: Its outcome is “inactive”.

Q: What about the outcome [6] of the same molecule?
A: Its outcome is “inactive”.

Q: What about the outcome [7] of the same molecule?
A: The outcome was “inactive”.

Q: What about the outcome [8] of the same molecule?
A: The outcome was “inactive”.

Q: For `Cc1cn([C@H]2C=C[C@@H](CO)O2)c(=O)[nH]c1=O`, which outcome [1] is on record?
A: The outcome was “inactive”.

Q: And the outcome [2]?
A: Its outcome is “inactive”.

Q: What about the outcome [3] of the same molecule?
A: The outcome was “inactive”.

Q: And the outcome [4]?
A: The outcome was “inactive”.

Q: What about the outcome [5] of the same molecule?
A: The outcome was “inactive”.

Q: What about the outcome [6] of the same molecule?
A: Its outcome is “inactive”.

Q: What about the outcome [7] of the same molecule?
A: Its outcome is “inactive”.

Q: And the outcome [8]?
A: Its outcome is “inactive”.

Q: Which AC50 (SERPINA7 (gene 6906)) does the source give for `Cc1ccc(C(C)(C)C)c(O)c1` here?
A: The AC50 was 26.7 µM (active).

Q: Which AC50 (SERPINA7 (gene 6906)) does the source give for `O=Cc1ccccc1C=O` here?
A: The AC50 was 8.72 µM (active).

Q: With `Cc1cc(Cc2ccc(N)c(C)c2)ccc1N` as the molecule, how does the AC50 (SERPINA7 (gene 6906)) read?
A: The AC50 was 24 µM (active).

Q: With `O=C1OC(c2ccc(O)cc2)(c2ccc(O)cc2)c2ccccc21` as the molecule, how does the AC50 (SERPINA7 (gene 6906)) read?
A: Its AC50 is 3.3 µM (active).

Q: For `O=C1c2c(O)cccc2Cc2cccc(O)c21`, which AC50 (SERPINA7 (gene 6906)) is on record?
A: The AC50 was 41.1 µM (active).

Q: Which AC50 (SERPINA7 (gene 6906)) does the source give for `CCCCc1nc2cccnc2n1Cc1ccc(-c2ccccc2-c2nnn[nH]2)cc1` here?
A: Its AC50 is 33.7 µM (active).

Q: Which AC50 (SERPINA7 (gene 6906)) does the source give for `O=C1NC(=O)C(c2ccccc2)(c2ccccc2)N1` here?
A: Its AC50 is 17.4 µM (active).

Q: What about the outcome [1] of the same molecule?
A: The outcome was “inactive”.

Q: And the outcome [2]?
A: The outcome was “inactive”.

Q: And the AC50 [3]?
A: The AC50 was 100 µM (active).

Q: What about the outcome [4] of the same molecule?
A: Its outcome is “inactive”.

Q: What about the AC50 [6] of the same molecule?
A: Its AC50 is 150 µM (active).

Q: And the AC50 [7]?
A: Its AC50 is 152 µM (active).

Q: What about the AC50 [8] of the same molecule?
A: The AC50 was 100 µM (active).

Q: Which AC50 (SERPINA7 (gene 6906)) does the source give for `O=C(Oc1ccccc1)c1cccc(C(=O)Oc2ccccc2)c1` here?
A: Its AC50 is 9.91 µM (active).

Q: With `O=C(O)c1[nH]n(-c2ccc(S(=O)(=O)O)cc2)c(=O)c1N=Nc1ccc(S(=O)(=O)O)cc1` as the molecule, how does the AC50 (SERPINA7 (gene 6906)) read?
A: The AC50 was 27.1 µM (active).

Q: For `CCCCCCC(C=O)=Cc1ccccc1`, which AC50 (SERPINA7 (gene 6906)) is on record?
A: Its AC50 is 21.5 µM (active).

Q: For `CCC(C)N(C)C(=O)c1cc2ccccc2c(-c2ccccc2Cl)n1` (stereo unspecified), which AC50 (SERPINA7 (gene 6906)) is on record?
A: The AC50 was 38.1 µM (active).

Q: For `Cc1c(C)c2c(c(C)c1O)CCC(C)(COc1ccc(CC3SC(=O)NC3=O)cc1)O2` (stereo unspecified), which AC50 (SERPINA7 (gene 6906)) is on record?
A: The AC50 was 8.3 µM (active).

Q: Which outcome [1] does the source give for `O=C(O)c1cccnc1` here?
A: Its outcome is “inactive”.

Q: And the outcome [2]?
A: The outcome was “inactive”.

Q: And the outcome [3]?
A: The outcome was “inactive”.

Q: What about the outcome [4] of the same molecule?
A: The outcome was “inactive”.

Q: What about the outcome [5] of the same molecule?
A: Its outcome is “inactive”.

Q: And the outcome [6]?
A: The outcome was “inactive”.

Q: And the outcome [7]?
A: Its outcome is “inactive”.

Q: And the outcome [8]?
A: The outcome was “inactive”.
